The term inhibition denotes the change of the read-out against control, counted positive when it falls.

Assay [1] is described as follows: antimalarial activity against Dd2 strain (AID 2302;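 active = growth inhibition above 50% at the single 2 µM test dose, taken to imply half-maximal potency below 2 µM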;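 also: 0% = DMSO untreated growth and 100% = chloroquine plus artemisinin killed control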). The following applies: P. falciparum Dd2 in RBCs, LDH growth readout, 72 h; at 2 µM; hits give high values.
Assay [2] in a line: HepG2 cytotoxicity, primary screen, cytotoxicity control for P. falciparum antimalarial project, cell-based, ATP luminescence (AID 2303;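 active = inhibition above 50%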;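 also: 0% = DMSO wells and 100% = digitonin-killed cells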). To be noted: HepG2 viability, 24-48 h, at 10 µM, hits give high values.
In assay [3] the target is L-lactate dehydrogenase (Plasmodium falciparum (isolate CDC / Honduras)) (UniProt Q27743). The experiment in a line: PfLDH activity inhibition – cell lysate, 3D7 strain, counter-screen for P. falciparum growth inhibition project (AID 2304).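 Also: 0% = vehicle and 100% = reference inhibitor.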 To be noted: P. falciparum 3D7 crude extract, LDH APAD/NBT absorbance; at 2 µM; hits give high values.
Sequence of L-lactate dehydrogenase (Plasmodium falciparum (isolate CDC / Honduras)) (Q27743 whole entry, looked up): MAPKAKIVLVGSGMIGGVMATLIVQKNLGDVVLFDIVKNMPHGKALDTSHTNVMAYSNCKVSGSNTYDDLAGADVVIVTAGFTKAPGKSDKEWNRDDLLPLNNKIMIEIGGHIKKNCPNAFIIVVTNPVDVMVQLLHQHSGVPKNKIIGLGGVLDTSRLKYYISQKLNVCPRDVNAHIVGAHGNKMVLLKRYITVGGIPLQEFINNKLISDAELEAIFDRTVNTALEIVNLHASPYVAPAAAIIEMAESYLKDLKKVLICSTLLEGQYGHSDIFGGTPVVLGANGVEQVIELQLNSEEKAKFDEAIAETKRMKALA
Assay [4] in a line: inhibition of 3D7 malaria parasite growth – strain 3D7 (AID 2306).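 Also: 0% = DMSO wells and 100% = chloroquine plus artemisinin control wells.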 To be noted: P. falciparum 3D7 erythrocytic growth, LDH absorbance, 72 h; at 2 µM; hits give high values.
For assay [5], the target named is Calcium-dependent protein kinase 1 (Plasmodium falciparum (isolate 3D7)) (UniProt P62344). The experiment in a line: PfCDPK1 kinase inhibitors, biochemical, TCAMS library (AID 1159585; cut-off not given, nearly all actives have IC50 up to about 0.98 µM;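 also: inhibitors leave more ATP so luminescence rises with inhibition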). To be noted: recombinant PfCDPK1, Kinase-Glo ATP depletion luminescence. (In general: In Kinase-Glo more light means more ATP remaining.)
Sequence of Calcium-dependent protein kinase 1 (Plasmodium falciparum (isolate 3D7)) (P62344 whole entry, looked up): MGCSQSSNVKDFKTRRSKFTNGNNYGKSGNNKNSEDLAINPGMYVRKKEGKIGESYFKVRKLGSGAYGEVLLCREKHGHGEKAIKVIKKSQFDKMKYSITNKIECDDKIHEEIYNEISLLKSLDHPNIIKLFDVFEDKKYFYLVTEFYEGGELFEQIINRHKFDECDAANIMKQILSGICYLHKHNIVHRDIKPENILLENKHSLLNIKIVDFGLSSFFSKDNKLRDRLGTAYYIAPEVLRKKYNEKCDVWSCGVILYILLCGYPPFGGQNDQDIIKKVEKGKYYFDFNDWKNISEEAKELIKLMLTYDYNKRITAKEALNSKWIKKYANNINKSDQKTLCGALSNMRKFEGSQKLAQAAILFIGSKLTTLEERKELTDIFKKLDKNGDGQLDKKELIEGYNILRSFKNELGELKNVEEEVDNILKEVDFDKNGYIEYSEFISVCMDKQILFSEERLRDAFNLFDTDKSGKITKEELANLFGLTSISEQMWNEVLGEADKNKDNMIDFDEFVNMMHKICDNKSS
Assay [6] addresses Plasmodium falciparum protein kinase 6 (PK6, PF3D7_1337100) (UniProt Q8IDW1). The experiment in a line: PfPK6 kinase inhibitors, biochemical, TCAMS library (AID 1159586). To be noted: recombinant PfPK6, Kinase-Glo ATP depletion luminescence.
The target in assay [7] is Protein kinase 7 (PK7), Plasmodium falciparum 3D7 (PF3D7_0213400) (UniProt Q7YTF7). The experiment in a line: inhibition of Plasmodium PK7 catalytic activity – biochemical, TCAMS antimalarial set, Kinase-Glo luminescence (AID 1159587). The following applies: recombinant PfPK7, Kinase-Glo ATP depletion luminescence.
Sequence of Protein kinase 7 (PK7), Plasmodium falciparum 3D7 (PF3D7_0213400) (Q7YTF7 1-343): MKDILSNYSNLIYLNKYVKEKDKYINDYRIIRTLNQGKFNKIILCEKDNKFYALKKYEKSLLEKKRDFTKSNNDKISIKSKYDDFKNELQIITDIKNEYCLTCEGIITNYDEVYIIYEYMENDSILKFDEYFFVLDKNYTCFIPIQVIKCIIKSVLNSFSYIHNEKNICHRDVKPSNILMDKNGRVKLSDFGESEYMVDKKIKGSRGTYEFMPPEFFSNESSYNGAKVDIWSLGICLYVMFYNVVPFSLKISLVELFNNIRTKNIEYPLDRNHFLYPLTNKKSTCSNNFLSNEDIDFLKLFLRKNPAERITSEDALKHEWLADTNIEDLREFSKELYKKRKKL
Assay [8] has as its target Calcium-dependent protein kinase 4 (Plasmodium falciparum (isolate 3D7)) (UniProt Q8IBS5). The experiment in a line: PfCDPK4 kinase inhibitors, biochemical, TCAMS library (AID 1159588; cut-off not given, nearly all actives have IC50 up to about 0.91 µM). The following applies: recombinant PfCDPK4, Kinase-Glo ATP depletion luminescence.

Values without a mark were called inactive. For some of these results: Results with a measured potency or affinity are listed apart. Calls of active or inactive are those of the source. Unless noted, no rule for the calls is given here.

Sequence of Plasmodium falciparum protein kinase 6 (PK6, PF3D7_1337100) (Q8IDW1 1-305): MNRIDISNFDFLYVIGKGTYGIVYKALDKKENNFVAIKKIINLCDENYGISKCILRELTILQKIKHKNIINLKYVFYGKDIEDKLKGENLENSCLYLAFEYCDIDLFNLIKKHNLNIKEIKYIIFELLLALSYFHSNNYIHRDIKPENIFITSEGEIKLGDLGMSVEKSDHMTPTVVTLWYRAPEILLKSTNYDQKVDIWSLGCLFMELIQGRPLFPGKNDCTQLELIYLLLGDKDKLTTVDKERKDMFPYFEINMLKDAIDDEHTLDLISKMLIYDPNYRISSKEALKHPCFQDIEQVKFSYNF
Sequence of Calcium-dependent protein kinase 4 (Plasmodium falciparum (isolate 3D7)) (Q8IBS5 whole entry, looked up): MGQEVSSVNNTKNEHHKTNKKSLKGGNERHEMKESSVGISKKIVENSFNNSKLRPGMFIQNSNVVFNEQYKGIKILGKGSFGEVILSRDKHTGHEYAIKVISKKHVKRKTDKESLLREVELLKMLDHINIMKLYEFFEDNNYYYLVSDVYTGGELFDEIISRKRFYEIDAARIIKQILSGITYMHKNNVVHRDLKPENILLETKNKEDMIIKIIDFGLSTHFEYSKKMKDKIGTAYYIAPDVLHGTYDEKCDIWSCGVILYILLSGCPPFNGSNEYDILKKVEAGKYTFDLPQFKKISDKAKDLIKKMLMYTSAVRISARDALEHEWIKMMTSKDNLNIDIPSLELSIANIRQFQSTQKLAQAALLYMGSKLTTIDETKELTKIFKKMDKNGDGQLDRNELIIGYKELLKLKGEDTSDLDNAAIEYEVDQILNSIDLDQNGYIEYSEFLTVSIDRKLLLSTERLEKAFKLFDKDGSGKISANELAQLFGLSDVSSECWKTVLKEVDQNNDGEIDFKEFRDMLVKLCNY

Turning to `O[C@@H](c1cccc(OCc2ccccc2)c1)[C@@H]1CN(CCc2ccccc2)CC[C@@]1(O)c1ccccc1`, the growth inhibition in assay [1] and in assay [4] was 98% (active) each time. The inhibition was 7% in assay [2] and -4% in assay [3]. Moreover, the result in assay [5], in assay [6], in assay [7] and in assay [8] was inactive.
`Cc1ccc(C)c2sc(N(CCCn3ccnc3)C(=O)C=Cc3cccs3)nc12`: the figures for the growth inhibition in assay [1] and in assay [4] were 93% (active) and 101% (active), respectively. Further, the inhibition in assay [2] was 20%; in assay [3], 0%. For the same compound, the outcome in assay [5], in assay [6], in assay [7] and in assay [8] was inactive.
Take `CCN(CC)CCN(Cc1ccc(-c2ccc(C(F)(F)F)cc2)cc1)C(=O)Cn1c(SCc2ccc(F)cc2)nc(=O)c2ccccc21`: the values for the growth inhibition in assay [1] and in assay [4] were 48% and 98% (active), respectively. Also, the inhibition is 47% in assay [2] and 6% in assay [3]. Also, the outcome in assay [5], in assay [6], in assay [7] and in assay [8] was inactive.
Take `O=C(CCCCCNC(=O)c1ccc(O)c(-c2ccc(Cl)c(Cl)c2)c1)NC1CCCCCC1`: the growth inhibition was 3% in assay [1] and 92% (active) in assay [4]. Further, the inhibition in assay [2] was -4%; in assay [3], 2%. The outcome in assay [5], in assay [6], in assay [7] and in assay [8] was inactive.
As for `CC(C)Cn1c(Sc2ccc(C#N)c([N+](=O)[O-])c2)nnc1-c1cccs1`, the results for the growth inhibition in assay [1] and in assay [4] were 32% and 90% (active), respectively. Also, the inhibition is 9% in assay [2] and 5% in assay [3]. For the same compound, the result in assay [5], in assay [6], in assay [7] and in assay [8] was inactive.
Regarding `COc1ccc(C2CC(=O)C3=C(C2)NC(C)=C(C(=O)OC(C)C)C3c2ccccc2F)cc1OC` (stereo not given), the growth inhibition in assay [1] is 99% (active); in assay [4], 100% (active). Further, the results for the inhibition in assay [2] and in assay [3] were 14% and 0%, respectively. Moreover, the outcome in assay [5], in assay [6], in assay [7] and in assay [8] was inactive.
For `O=C(Nc1ccc(F)cc1)NC1CCN(c2ccnc3ccccc23)C1` (stereo not given), the growth inhibition in assay [1] was 2%; in assay [4], 92% (active). Besides, the inhibition was 9% in assay [2] and -2% in assay [3]. The result in assay [5], in assay [6], in assay [7] and in assay [8] was inactive.
For the compound `CCCCCCCC1CCN(C[C@H](O)c2ccnc3ccc(OC)cc23)CC1`, the growth inhibition in assay [1] is 81% (active); in assay [4], 94% (active). The inhibition is 23% in assay [2] and 3% in assay [3]. For the same compound, the outcome in assay [5], in assay [6], in assay [7] and in assay [8] was inactive.
For the compound `Cc1cc(N[C@@H](Cc2ccccc2)C(=O)NCc2cccs2)nc(NCCc2ccccc2)n1`, the growth inhibition is 61% (active) in assay [1] and 92% (active) in assay [4]. In addition, the values for the inhibition in assay [2] and in assay [3] were 6% and -1%, respectively. Also, the result in assay [5], in assay [6], in assay [7] and in assay [8] was inactive.
Regarding `Nc1c2ccccc2nc2cc(Cl)ccc12`, the results for the growth inhibition in assay [1] and in assay [4] were 86% (active) and 103% (active), respectively. For the same compound, the inhibition was 24% in assay [2] and -3% in assay [3]. For the same compound, the result in assay [5], in assay [6], in assay [7] and in assay [8] was inactive.
Regarding `O=S(=O)(c1cc(Cl)sc1Cl)N(CCC(O)(C(F)(F)F)C(F)(F)F)Cc1cccc(O)c1`, the growth inhibition in assay [1] is 97% (active); in assay [4], 98% (active). Moreover, the inhibition in assay [2] was -4%; in assay [3], 5%. Moreover, the result in assay [5], in assay [6], in assay [7] and in assay [8] was inactive.
Consider `CN(C)CCCNc1nccc(N(C)c2ccc(NC(=O)Nc3cc(C(F)(F)F)ccc3F)cc2)n1`, for which the growth inhibition was 25% in assay [1] and 93% (active) in assay [4]. Besides, the inhibition in assay [2] is 97% (active); in assay [3], 2%. In addition, the outcome in assay [5], in assay [6], in assay [7] and in assay [8] was inactive.
With `Cc1ncccc1C(=O)Nc1cccc(-c2cccc(-c3nc4c(C)cccc4[nH]3)c2)c1`, the growth inhibition in assay [1] was 69% (active); in assay [4] it was 93% (active). The inhibition is 6% in assay [2] and 4% in assay [3]. Further, the outcome in assay [5], in assay [6], in assay [7] and in assay [8] was inactive.
As for `CN(C)Cc1cccc(-c2ccc(NC(=O)c3ccc4c(=O)n(CCN5CCCCC5)cnc4c3)cc2)c1`, the growth inhibition in assay [1] is 67% (active); in assay [4], 101% (active). For the same compound, the inhibition in assay [2] was 23%; in assay [3], -1%. The outcome in assay [5], in assay [6], in assay [7] and in assay [8] was inactive.
`COc1ccc(Nc2ncc3c(-c4cccc(NC(=O)Cc5cccc(F)c5)c4)c[nH]c3n2)cc1OC`: the values for the growth inhibition in assay [1] and in assay [4] were 68% (active) and 101% (active), respectively. In addition, the inhibition was 24% in assay [2] and 2% in assay [3]. For the same compound, the outcome in assay [5], in assay [6], in assay [7] and in assay [8] was inactive.
As for `Cc1cc2nc(-c3ccc(/C=C/C(=O)NCCc4ccccc4)cc3)[nH]c2cc1C`, the growth inhibition is 13% in assay [1] and 98% (active) in assay [4]. The inhibition in assay [2] is 3%; in assay [3] it was 1%. Also, the outcome in assay [5], in assay [6], in assay [7] and in assay [8] was inactive.
Turning to `O=C(Nc1ccc2c(c1)CCC2)c1cccc(CN2CCCN(Cc3cccc(O)c3)CC2)c1`, the growth inhibition was 20% in assay [1] and 91% (active) in assay [4]. Also, the inhibition in assay [2] was 10%; in assay [3] it was 0%. Besides, the result in assay [5], in assay [6], in assay [7] and in assay [8] was inactive.
Consider `Oc1c(CN2CCC(Cc3ccccc3)CC2)cc(Cl)c2cccnc12`, for which the growth inhibition in assay [1] was 94% (active); in assay [4] it was 96% (active). The inhibition is 49% in assay [2] and 4% in assay [3]. The result in assay [5], in assay [6], in assay [7] and in assay [8] was inactive.
In the case of `Cc1cc(Cl)c(S(=O)(=O)N(C)c2ccccc2)cc1OCC(=O)NC1CCCCC1`, the growth inhibition in assay [1] was 94% (active); in assay [4], 99% (active). Also, the inhibition in assay [2] was 3%; in assay [3] it was -3%. For the same compound, the result in assay [5], in assay [6], in assay [7] and in assay [8] was inactive.
As for `CCNc1cc(C)nc(Nc2ccc(NC(=O)C3CCCC3)cc2)n1`, the growth inhibition in assay [1] was 69% (active); in assay [4], 99% (active). The inhibition in assay [2] was 13%; in assay [3], 0%. Also, the result in assay [5], in assay [6], in assay [7] and in assay [8] was inactive.

Source of the values: PubChem BioAssay.
